# In the supplement of paper PMC8728848:
# The sample as a whole holds a higher share of the strongest signals than the screen did.
# B1: SspB (Streptococcus gordonii), P16952 (protein)
# chain: MKNKKEVYGFRKSKVAKTLCGAVLGTALIAFADKAVFADEVTETTSTSTVEVATTGNPATNLPEAQGEMSQVAKESQAKAGSKESALPVEVSSADLDKAVADAKSAGVKVVQDETKDKGTATTATDNAQKQDEIKSDYAKQAEEIKTTTEAYKKEVAAHQAETDKINAENKAADDKYQKDLKSHQEEVEKINTANATAKAEYEAKLAQYQKDLATVKKANEDSQQDYQNKLSAYQTELARVQKANAEAKEAYEKAVKENTAKNEALKVENEAIKQRNETAKATYEAAMKQYEADLAAIKKANEDNDADYQAKLAAYQTELARVQKANAEAKEAYDKAVKENTAKNTAIQAENEAIKQRNETAKATYDAAVKKYEADLAAVKQANATNEADYQAKLAAYQTELARVQKANADAKATYEKAVEDNKAKNAAIKAENEEIKQRNAVAKTDYEAKLAKYEADLAKYKKEFAAYTAALAEAESKKKQDGYLSEPRSQSLNFKSEPNAIRTIDSSVHQYGQQELDALVKSWGISPTNPDRKKSRAYSYFNAINSNNTYAKLVLEKDKPVDVTYTGLKNSSFNGKKISKVVYTYTLKETGFNDGTKMTMFASSDPTVTAWYNDYFTSTNINVKVKFYDEEGQLMNLTGGLVNFSSLNRGNGSGAIDKDAIESVRNFNGRYIPISGSSIKIHENNSAYADSSNAEKSLGARWNTSEWDTTSSPNNWYGAIVGEITQSEISFNMASSKSGNIWFAFNSNINAIGVPTKPVAPTAPTQPMYETEKPLEPAPVAPSYENEPTPPVKTPDQPEPSKPEEPTYETEKPLEPAPVAPSYENEPTPPVKTPDQPEPSKPEEPNYETEKPLEPAPVAPSYENEPTPPVKIPDQPEPSKPEEPTYDPLPTPPLAPTPKQLPTPPVVPTVHFHYSSLLAQPQINKEIKNEDGVDIDRTLVAKQSIVKFELKTEALTAGRPKTTSFVLVDPLPTGYKFDLDATKAASTGFDTTYDEASHTVTFKATDETLATYNADLTKPVETLHPTVVGRVLNDGATYTNNFTLTVNDAYGIKSNVVRVTTPGKPNDPDNPNNNYIKPTKVNKNKEGLNIDGKEVLAGSTNYYELTWDLDQYKGDKSSKEAIQNGFYYVDDYPEEALDVRPDLVKVADEKGNQVSGVSVQQYDSLEAAPKKVQDLLKKANITVKGAFQLFSADNPEEFYKQYVATGTSLVITDPMTVKSEFGKTGGKYENKAYQIDFGNGYATEVVVNNVPKITPKKDVTVSLDPTSENLDGQTVQLYQTFNYRLIGGLIPQNHSEELEDYSFVDDYDQAGDQYTGNYKTFSSLNLTMKDGSVIKAGTDLTSQTTAETDATNGIVTVRFKEDFLQKISLDSPFQAETYLQMRRIAIGTFENTYVNTVNKVAYASNTVRTTTPIPRTPDKPTPIPTPKPKDPDKPETPKEPKVPSPKVEDPSAPIPVSVGKELTTLPKTGTNDATYMPYLGLAALVGFLGLGLAKRKED
# How the values were obtained:
# Assay in all cases: glycan array binding signal (z-score within array); higher = stronger binding
# Conditions in all cases: glycan notation: IUPAC condensed, linker removed
# [1] = target: Fuc(a1-2)[Gal(a1-3)]Gal(b1-4)Glc
# Method in brief: (§1)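 Arrays were curated from the Consortium for Functional Glycomics database, 3228 in total, and kept only where the protein sequence was available. Binding is expressed as a within-array Z-score. This score was averaged across arrays of the same protein sequence at different concentrations or buffers and across linkers, and negative values can be read as non-binding.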
# [2] = target: Fuc(a1-2)[Gal(a1-3)]Gal(b1-4)GlcNAc
# Method in brief: as §1
# [3] = target: Fuc(a1-2)[Gal(a1-3)]Gal(b1-4)GlcNAc(b1-2)Man(a1-3)[Fuc(a1-2)[Gal(a1-3)]Gal(b1-4)GlcNAc(b1-2)Man(a1-6)]Man(b1-4)GlcNAc(b1-4)GlcNAc
# Method in brief: as §1
# [4] = target: Fuc(a1-2)[GalNAc(a1-3)]Gal(b1-3)GlcNAc(b1-2)Man(a1-3)[Fuc(a1-2)[GalNAc(a1-3)]Gal(b1-3)GlcNAc(b1-2)Man(a1-6)]Man(b1-4)GlcNAc(b1-4)GlcNAc
# Method in brief: as §1
# [5] = target: Fuc(a1-2)[GalNAc(b1-3)]Gal
# Method in brief: as §1
# [6] = target: Fuc(a1-3)[Gal(b1-4)]GlcNAc
# Method in brief: as §1
# [7] = target: Fuc(a1-3)[Gal3S(b1-4)]GlcNAc6S
# Method in brief: as §1
# [8] = target: Gal(a1-3)Gal(b1-3)GlcNAc
# Method in brief: as §1
# [9] = target: Gal(a1-4)Gal(b1-4)Glc
# Method in brief: as §1
# [10] = target: Gal(a1-6)Glc
# Method in brief: as §1
# [11] = target: Gal(b1-3)Gal(b1-4)GlcNAc(b1-2)Man(a1-3)[Gal(b1-3)Gal(b1-4)GlcNAc(b1-2)Man(a1-6)]Man(b1-4)GlcNAc(b1-4)GlcNAc
# Method in brief: as §1
# [12] = target: Gal(b1-3)GalNAc(b1-4)Gal(b1-4)Glc
# Method in brief: as §1
# [13] = target: Gal(b1-3)GalNAc(b1-4)[Neu5Ac(a2-3)]Gal(b1-4)Glc
# Method in brief: as §1
# [14] = target: Gal(b1-3)GlcNAc(b1-2)Man(a1-3)[Gal(b1-3)GlcNAc(b1-2)Man(a1-6)]Man(b1-4)GlcNAc(b1-4)GlcNAc
# Method in brief: as §1
# [15] = target: Gal(b1-3)GlcNAc(b1-3)Gal(b1-3)GlcNAc
# Method in brief: as §1
# [16] = target: Gal(b1-3)GlcNAc(b1-3)Gal(b1-4)[Fuc(a1-3)]GlcNAc(b1-6)[Gal(b1-3)GlcNAc(b1-3)]Gal(b1-4)Glc
# Method in brief: as §1
# [17] = target: Gal(b1-4)Glc
# Method in brief: as §1
# [18] = target: Gal(b1-4)GlcNAc(b1-2)[Gal(b1-4)GlcNAc(b1-4)]Man(a1-3)[Gal(b1-4)GlcNAc(b1-2)Man(a1-6)]Man(b1-4)GlcNAc(b1-4)GlcNAc
# Method in brief: as §1
# [19] = target: Gal(b1-4)GlcNAc(b1-3)[Gal(b1-4)GlcNAc(b1-6)]GalNAc
# Method in brief: as §1
# [20] = target: Gal(b1-4)GlcNAc(b1-6)[Gal(b1-3)]GalNAc
# Method in brief: as §1
# [21] = target: Gal3S(b1-4)[Fuc(a1-3)]Glc
# Method in brief: as §1
# [22] = target: GalNAc(a1-3)GalNAc(a1-3)Gal(a1-4)Gal(b1-4)GlcNAc
# Method in brief: as §1
# [23] = target: GalNAc(b1-3)Gal(a1-6)Gal(b1-4)Glc
# Method in brief: as §1
# [24] = target: Glc(b1-6)Glc
# Method in brief: as §1
# [25] = target: GlcNAc(a1-4)Gal(b1-4)GalNAc
# Method in brief: as §1
# [26] = target: GlcNAc(a1-4)Gal(b1-4)GlcNAc(b1-3)Gal(b1-4)[Fuc(a1-3)]GlcNAc(b1-3)Gal(b1-4)[Fuc(a1-3)]GlcNAc
# Method in brief: as §1
# [27] = target: Man(a1-6)Man
# Method in brief: as §1
# [28] = target: Man(b1-4)GlcNAc
# Method in brief: as §1
# [29] = target: Neu5Ac(a2-3)Gal(b1-3)GlcNAc(b1-3)GalNAc
# Method in brief: as §1
# [30] = target: Neu5Ac(a2-3)Gal(b1-4)[Fuc(a1-3)]GlcNAc(b1-3)Gal(b1-4)[Fuc(a1-3)]GlcNAc(b1-3)Gal(b1-4)[Fuc(a1-3)]GlcNAc
# Method in brief: as §1
binder,measurement,setting,value
B1,glycan array binding signal (z-score),[1],0.486
same,glycan array binding signal (z-score),[2],0.017
same,glycan array binding signal (z-score),[3],2.31
same,glycan array binding signal (z-score),[4],-0.556
same,glycan array binding signal (z-score),[5],0.761
same,glycan array binding signal (z-score),[6],-0.041
same,glycan array binding signal (z-score),[7],0.242
same,glycan array binding signal (z-score),[8],-0.597
same,glycan array binding signal (z-score),[9],-1.22
same,glycan array binding signal (z-score),[10],0.072
same,glycan array binding signal (z-score),[11],-0.672
same,glycan array binding signal (z-score),[12],1.1
same,glycan array binding signal (z-score),[13],-1.62
same,glycan array binding signal (z-score),[14],0.616
same,glycan array binding signal (z-score),[15],-0.283
same,glycan array binding signal (z-score),[16],1.07
same,glycan array binding signal (z-score),[17],-0.34
same,glycan array binding signal (z-score),[18],1.08
same,glycan array binding signal (z-score),[19],5.73
same,glycan array binding signal (z-score),[20],-1.35
same,glycan array binding signal (z-score),[21],0.344
same,glycan array binding signal (z-score),[22],0.985
same,glycan array binding signal (z-score),[23],-0.859
same,glycan array binding signal (z-score),[24],-1.1
same,glycan array binding signal (z-score),[25],-0.557
same,glycan array binding signal (z-score),[26],3.03
same,glycan array binding signal (z-score),[27],2.65
same,glycan array binding signal (z-score),[28],-0.696
same,glycan array binding signal (z-score),[29],0.045
same,glycan array binding signal (z-score),[30],0.022
